This is an account of results in PubChem BioAssay (NCI).

Values joined by “and” are separate entries in the source; they are usually repeats but may differ in a detail not shown here. Equal values may be shown once. Compounds without any hit were thinned out: in the full panel of roughly 83,000, 20% have a hit.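 A percent growth of 40 corresponds to 60% growth inhibition; 0 means no net growth; -100 means all cells died. Active threshold: below 10.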 A number with no mark means an inactive call. Active and inactive are the calls of the source.

In the test the test system is MDA-MB-468 breast. The test can be described thus: NCI-60 one-dose screen, 48 h (100 = growth as untreated, 0 = no growth, -100 = all killed). Conditions: 10 µM unless noted.
For `Cc1cc2c(c(C)c1Cl)C(=O)/C(=C/c1cccc([N+](=O)[O-])c1)O2`, the growth is 92.2%.

Turning to `COc1ccc(-c2nn(-c3ccccc3)cc2/C=C2/SC(=S)N(C)C2=O)cc1`, the growth is 89.1%.

`CCOC(=O)c1c(C)[nH]c(C)c1C=O`: the growth was 99.1%.

Consider `COc1ccc(C(C)=O)cc1S(N)(=O)=O`, for which the growth is 99.4%.

In the case of `Cc1c(C(=O)/C=C/c2ccc(Cl)cc2)nnn1-c1ccc2oc(=O)ccc2c1`, the growth was 85.9%.

As for `Oc1[nH]c2ccc(Cl)cc2c1N=Nc1nc(N=Nc2c(O)[nH]c3ccc(Cl)cc23)nc(N2CCCCC2)n1`, the growth is 18.1%.

As to `COc1ccc(/C=N\NC(=O)c2cnn(CC(O)c3ccccc3)c2N)cc1OCc1ccc(Cl)cc1` (stereo not given), the growth is 76.8%.

For the compound `N#CC1=C(N)Oc2c(sc3c(Br)cccc23)C1c1ccc(Cl)cc1` (stereo not given), the growth is 1.22% (active).

With `COc1cccc(COc2ccc(/C=C3/C(=O)Nc4cc(Cl)ccc43)cc2)c1`, the growth was 85.1%.

As to `Cc1nn(-c2ccccc2)cc1/C=C1\SC(N2CCCCC2)=NC1=O`, the growth is 96.3%.

Consider `CC(C)[C@H]1CCC2=C3CC[C@]45OC(=O)[C@@]6(CCC(C)(C)C[C@H]64)CC[C@@]5(C)[C@]3(C)CC[C@@]21C`, for which the growth was 76.4% [100 µM].

As for `Cn1cc(-c2csc(-c3c[nH]c4ncccc34)n2)c2cc(F)cnc21`, the growth is -16% (active).

On to `S=C(N/N=C/c1cc(Cl)cc(Cl)c1)NC12CC3CC(CC(C3)C1)C2`, for which the growth is 104%.

On to `Cc1cccc2c(N)c3ccccc3nc12`, for which the growth was -60.5% (active).

With `C=C(C)[C@@H]1CC[C@]2(C(=O)OC)CC[C@]3(C)[C@H](CC[C@@H]4[C@@](C)(CCc5nn[nH]n5)[C@H](C(=C)C)CC[C@]43C)[C@@H]12`, the growth was -7.51% [100 µM] (active).

Consider `NC1=NC(=O)C(c2ccccc2)(c2ccccc2)S1`, for which the growth is 111%.

On to `Cn1c(=O)c2c(nc(N/N=C/c3ccccc3Cl)n2C)n(C)c1=O`, for which the growth is 102%.

Consider `O=C1CN(CCN2CC(=O)N(Cc3ccccc3)C(=O)C2)CC(=O)N1Cc1ccccc1`, for which the growth is 107%.

For the compound `COc1ccc(C(=O)C2C(C#N)C(C#N)C3c4ccccc4C=CN23)cc1` (stereo not given), the growth is 64.8%.

Regarding `OC[C@H]1OC([S-])[C@H](O)[C@@H](O)[C@@H]1O.[Au+]` (stereo not given in full), the growth was 90.7%.

Regarding `O=S(=O)(O)c1ccc(N=Nc2ccc(N=Nc3cccc4ccccc34)c(S(=O)(=O)O)c2)cc1`, the growth was 89.8%.

Regarding `CCN(CC)CCOc1cccc2c1C(=O)c1cccc(OCCN(CC)CC)c1C2=O`, the growth is 8.32% (active).

As to `COc1ccc(-n2cnc3c(sc4ncc(Cl)cc43)c2=O)cc1`, the growth is 93.1%.

In the case of `O=C1c2cccnc2-c2nccc3c2c1nc1cc(Br)ccc13`, the growth was -54.6% (active).

With `CC(C)(C)OC(=O)NCc1cccc(N=C=S)c1`, the growth is 39.4%.

Turning to `C=C(C)[C@@H]1CC[C@]2(C(=O)NCCNCCNCCN)CC[C@]3(C)[C@H](CC[C@@H]4[C@@]5(C)CC[C@H](O)C(C)(C)[C@@H]5CC[C@]43C)[C@@H]12`, the growth was -48.6% [100 µM] (active).

Consider `CCCCCCCN(CCCCCCC)C(=N)c1ccnc2ccccc12`, for which the growth was -83.5% (active).

Consider `N#Cc1c(-c2cccc(F)c2)cc(-c2cccnc2)[nH]c1=O`, for which the growth is 106%.

As to `Cc1cc2c(-c3nc4ccccc4[nH]3)c(O)c(O)cc2c(O)c1-c1c(C)cc2c(-c3nc4ccccc4[nH]3)c(O)c(O)cc2c1O`, the growth is -18.3% (active).

As to `CCNC(=O)Oc1ccc(/C(=C(/C)Cc2ccc(OC)cc2)c2ccc(OCCN3CCCC3)cc2)cc1`, the growth was 61.9%.

Turning to `CC(=O)Oc1c(C)c(OC(C)=O)c2c(c1C(C)=O)OC1CC(=O)C(C(C)=O)=C(O)C21C` (stereo not given), the growth is 90.1%.

`CCCCC(CCCCCC(CCCC)NCc1ccc2c(c1)OCO2)NCc1ccc2c(c1)OCO2` (stereo not given): the growth was -90.7% (active).

Regarding `CN(C)c1ccc2c(N(C)C)cc(N(C)C)nc2c1`, the growth was 7.64% (active).

Consider `Cc1ncc(CO)c(C(=O)O)c1O`, for which the growth was 108%.

`CCC1=Cc2cc(OC)ccc2OC12C=Cc1cc(OC)ccc1O2` (stereo not given): the growth is 69.6%.

Take `O=C(Nc1cccc(-n2cc(-c3ccncc3)c(-c3ccc(Cl)c(O)c3)n2)c1)Nc1cccc(C(F)(F)F)c1`: the growth was 10.5%.

With `Cc1cc(N2CCCC2)nc(NC2CCCC(Nc3ccnc4cc(Cl)ccc34)C2)n1` (stereo not given), the growth was -56.1% (active).

For the compound `Cc1ccc(OCCOCCOCCOc2ccc(C)n(O)c2=S)c(=S)n1O`, the growth was 12.1%.

With `Oc1nc(NCCc2ccccc2)sc1/C=C1\C=Nc2ncccc21`, the growth was -2.06% (active) and -14.5% (active).

For `Cc1cc(Nc2nc(N[C@@H](C)c3ncc(F)cn3)ncc2Cl)n[nH]1`, the growth was 100%.
